Where “and” joins values, the source holds several entries; their conditions need not be identical. Identical values can stand only once. Results filed as inconclusive are left out. Entries that show only a call come without a potency. Some structures have more than one record in an assay (separate samples or runs), and their calls can disagree. Calls of active or inactive are those of the source. Calls come from the whole dose curve; as a rule, active = well fitted cell-killing curve with a large enough effect in the repeat runs (not every such curve was filed as active); inconclusive = weak or mixed curves, or effect the other way; inactive = no such curve, though single readings can be large or run the other way.
Experiment: qHTS assay to identify small molecule antagonists of the estrogen related receptor signaling pathway with the pleiotropic PPARgamma coactivator (PGC) from Tox21 10K library - cell viability counter screen (AID 1224840); note: nearly all actives have a fitted effect of over 40% in size
Conditions: PGC/ERR reporter cells viability, CellTiter-Fluor, 17.5 h; series mostly up to 92.4 µM; viability change, negative = cytotoxic: at the top concentration
Excerpt: National Center for Advancing Translational Sciences [NCATS]
NIH Chemical Genomics Center [NCGC]
U.S. Environmental Protection Agency [EPA]
National Institutes of Environmental Health Sciences [NIEHS]
National Toxicology Program [NTP]
U.S. Food and Drug Administration [FDA]
Estrogen related receptors (ERRs), the first orphan nuclear receptors discovered, play an important role in the control of cellular energy metabolism. ERRs are required for high-energy production in response to the environmental challenges. The pleiotropic PPARgamma coactivator (PGC) is a major partner of ERR and a key regulator in energy homeostasis. Together they have been implicated in the etiology of metabolic disorders such as Type 2 diabetes and metabolic syndrome. ERR-alpha was also identified as an adverse marker for breast cancer progression; ERR-alpha-positive tumors have a poor prognosis. To screen and to identify environmental compounds that perturb the ERR and PGC/ERR signaling pathways could provide valuable information for potential therapeutic or preventive measures in the treatment of metabolic disease. To differentiate true PGC/ERR antagonists or agonist from cytotoxic substances, the assay is multiplexed with cell viability assay.
Tox21 Assay Protocol Summary:
The PGC/ERR cells were dispensed at 2,000 cells/5 ul/well in 1536-well white plates using a Multidrop dispenser. After the assay plates were incubated at a 37 C/5% CO2 incubator for 6 hours, 23 nL of compounds dissolved in DMSO, positive and negative controls or DMSO only was transferred to the assay plate by a pin tool. The plates were incubated at 37 C for 17.5 hours. 1 ul/well of CellTiter-Fluor reagent was added into the assay plates using a Flying Reagent Dispenser. After 30-minute incubation at 37 C/5% CO2, the fluorescence intensity in the plates was measured using a ViewLux plate reader.
In the case of `Nc1ccc(Nc2ccccc2)cc1`, the “viability change, negative = cytotoxic” value is reported as -28% (inactive). With `CN(C)c1nc(N(C)C)nc(N(C)C)n1` the Potency was “inactive”. In the case of `CCC(C)c1ccccc1O` (stereo not given), the Potency is reported as “inactive”. In the case of `CCOC(=O)C(C#N)=C(c1ccccc1)c1ccccc1`, the Potency is reported as “inactive”. With `CC1=CC2C3CC(C=C3C)C2C1` (stereo not given) the Potency was “inactive”. With `CCCCNS(=O)(=O)c1ccccc1` the Potency was “inactive”. In the case of `O=C(Nc1ccc([N+](=O)[O-])cc1Cl)c1cc(Cl)ccc1O`, the Potency is reported as 2.73 µM (active). In the case of `CN(C)CCN(Cc1cccs1)c1ccccn1`, the Potency is reported as “inactive”. With `CCCCCCCCCCCO` the Potency was “inactive”. In the case of `CC(=O)O[C@]1(C(C)=O)CC[C@H]2[C@@H]3C=C(Cl)C4=CC(=O)[C@@H]5C[C@@H]5[C@]4(C)[C@H]3CC[C@@]21C`, the Potency is reported as “inactive”. For `O=C1OC2(c3cc(Br)c(O)c(Br)c3Oc3c2cc(Br)c(O)c3Br)c2c(Cl)c(Cl)c(Cl)c(Cl)c21`, the Potency was 4.86 µM (active) and 29.5 µM (active). With `C[C@]12CCC(=O)C=C1CC[C@@H]1[C@@H]2C(=O)C[C@@]2(C)[C@H]1CC[C@]2(O)C(=O)CO` the Potency was “inactive”. With `Cc1ccc2c(n1)Oc1ccc(C(C)C(=O)OCC(=O)N(C)C)cc1C2` (stereo not given) the Potency was “inactive”. With `OC1CCCCCCCCCCC1` the Potency was “inactive”. With `c1ccc2c(c1)Oc1ccccc1S2` the Potency was “inactive”. For `Clc1nc(Cl)c(Cl)c(Cl)c1Cl`, the Potency was “inactive”. With `Cc1ccc(C(=O)c2cc(O)c(O)c([N+](=O)[O-])c2)cc1` the Potency was 43.3 µM (active) and inactive. With `CNCCCC12CCC(c3ccccc31)c1ccccc12` the Potency was 48.6 µM (active) and inactive. In the case of `Cc1cccc([N+](=O)[O-])c1C`, the Potency is reported as “inactive”. For `COC(=O)c1ccccc1`, the Potency was “inactive”. For `C#C[C@]1(O)CC[C@H]2[C@@H]3CCC4=Cc5oncc5C[C@]4(C)[C@H]3CC[C@@]21C`, the Potency was 48.6 µM (active) and inactive. With `CN(C)C(=N)N=C(N)N` the Potency was “inactive”. In the case of `CC(C(=O)O)c1cccc(C(=O)c2ccccc2)c1` (stereo not given), the Potency is reported as “inactive”. With `C=C(C)C1CC=C(C)CC1` (stereo not given) the Potency was “inactive”. In the case of `OC(CCl)CCl`, the Potency is reported as “inactive”. In the case of `Cc1[nH]c(=O)c(C#N)cc1-c1ccncc1`, the Potency is reported as “inactive”. With `Cc1c(OCC(F)(F)F)ccnc1CS(=O)c1nc2ccccc2[nH]1` (stereo not given) the “viability change, negative = cytotoxic” value was -8.06% [at 42.5 µM] (inactive). In the case of `c1ccc2cc(Nc3ccc(Nc4ccc5ccccc5c4)cc3)ccc2c1`, the Potency is reported as “inactive”. In the case of `CCCCC(CC)COCC1CO1` (stereo not given), the Potency is reported as “inactive”. For `CC(=O)Oc1ccccc1C(=O)Nc1ncc([N+](=O)[O-])s1`, the Potency was 15.7 µM (active) and 23.7 µM (active). For `CCCCCCCCCC(=O)OC`, the Potency was “inactive”. With `CN(C)CCC=C1c2ccccc2CCc2ccccc21` the Potency was 48.6 µM (active) and inactive. With `COc1cc([C@@H]2c3cc4c(cc3[C@H](O)[C@H]3COC(=O)[C@H]23)OCO4)cc(OC)c1OC` the “viability change, negative = cytotoxic” value was -33.1% [at 42.5 µM] (inactive). With `Cc1c(C(N)=O)cc([N+](=O)[O-])cc1[N+](=O)[O-]` the Potency was “inactive”. With `C=CC(C)(CCC=C(C)C)OC(C)=O` (stereo not given) the Potency was “inactive”. In the case of `CCCCOCCOCCO`, the Potency is reported as “inactive”. For `CC(C)=CCCC(C)CCO` (stereo not given), the Potency was “inactive”. With `O=CCCCC=O` the Potency was “inactive”. With `Nc1ncn([C@@H]2O[C@H](CO)[C@@H](O)[C@H]2O)c(=O)n1` the “viability change, negative = cytotoxic” value was -25% [at 42.5 µM] (inactive). For `O=C1c2cccc(O)c2C(=O)c2c(O)cccc21`, the Potency was “inactive”.
Potency is the fitted concentration of half-maximal effect.
